# Measured values published in PMC7862700, “An all-to-all approach to the identification of sequence-specific readers for epigenetic DNA modifications on cytosine”.
# Columns and labels:
# Assay in all cases: DAPPL (digital affinity profiling via proximity ligation, sequencing); 10 mM Tris-HCl pH 7.5, 50 mM NaCl, 1 mM DTT, 4% glycerol, room temperature, 30 min; GST-TFs on glutathione beads, 16-mer random dsDNA library, 0.1% formaldehyde crosslink after washing; high values mean tight binding
# FEV = molecular target: T1, FEV (Homo sapiens, UniProt Q99581 1-238); conditions: protein: recombinant; tags: N-terminal GST; dsDNA, one strand shown
# T1 sequence: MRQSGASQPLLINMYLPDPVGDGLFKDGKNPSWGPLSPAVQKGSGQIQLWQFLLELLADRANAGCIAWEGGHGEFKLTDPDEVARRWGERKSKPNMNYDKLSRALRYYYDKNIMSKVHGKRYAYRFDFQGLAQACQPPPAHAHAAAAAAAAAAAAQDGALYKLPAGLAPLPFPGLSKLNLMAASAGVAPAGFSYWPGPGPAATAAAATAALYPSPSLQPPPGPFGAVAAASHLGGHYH
# Method in brief: (§1)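 Sequencing on an Illumina NextSeq500 followed washing, crosslinking with 0.1% formaldehyde, proximity ligation (BsaI/T4 ligase, 1 h, 37 °C) and PCR amplification of pools that had been incubated for 30 min at room temperature with 200 nmole of a random double-stranded 16-mer DNA library in Tris/NaCl/DTT/glycerol buffer. Each pool held DNA-barcoded human transcription factors, expressed in yeast as GST fusions and captured on glutathione beads, plus a tag-only sample. Binding signal is a hexamer's read frequency for a factor divided by its frequency in the tag-only sample.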
# ETV5 = ETV5 (Homo sapiens, UniProt P41161 1-510); conditions: protein: recombinant; tags: N-terminal GST; dsDNA, one strand shown
# Chain of ETV5 (P41161 whole entry): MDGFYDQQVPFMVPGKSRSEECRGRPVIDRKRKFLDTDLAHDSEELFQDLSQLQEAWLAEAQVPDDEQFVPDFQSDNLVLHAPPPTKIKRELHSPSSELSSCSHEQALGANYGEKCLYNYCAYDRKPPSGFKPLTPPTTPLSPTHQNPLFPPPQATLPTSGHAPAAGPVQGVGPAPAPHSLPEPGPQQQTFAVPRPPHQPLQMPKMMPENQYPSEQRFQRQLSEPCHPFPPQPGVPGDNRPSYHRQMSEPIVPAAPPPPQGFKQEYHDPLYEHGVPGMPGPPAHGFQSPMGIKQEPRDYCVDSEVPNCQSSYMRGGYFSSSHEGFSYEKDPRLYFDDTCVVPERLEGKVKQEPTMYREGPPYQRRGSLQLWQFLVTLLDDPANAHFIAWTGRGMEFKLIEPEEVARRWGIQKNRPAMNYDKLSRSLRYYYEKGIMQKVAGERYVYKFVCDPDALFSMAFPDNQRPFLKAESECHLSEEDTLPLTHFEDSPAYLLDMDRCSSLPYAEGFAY
# Method in brief: as §1
# HSF1 = HSF1 (Homo sapiens, UniProt Q00613 1-529); conditions: protein: recombinant; tags: N-terminal GST; chain copies: 3; dsDNA, one strand shown
# Chain of HSF1 (Q00613 whole entry): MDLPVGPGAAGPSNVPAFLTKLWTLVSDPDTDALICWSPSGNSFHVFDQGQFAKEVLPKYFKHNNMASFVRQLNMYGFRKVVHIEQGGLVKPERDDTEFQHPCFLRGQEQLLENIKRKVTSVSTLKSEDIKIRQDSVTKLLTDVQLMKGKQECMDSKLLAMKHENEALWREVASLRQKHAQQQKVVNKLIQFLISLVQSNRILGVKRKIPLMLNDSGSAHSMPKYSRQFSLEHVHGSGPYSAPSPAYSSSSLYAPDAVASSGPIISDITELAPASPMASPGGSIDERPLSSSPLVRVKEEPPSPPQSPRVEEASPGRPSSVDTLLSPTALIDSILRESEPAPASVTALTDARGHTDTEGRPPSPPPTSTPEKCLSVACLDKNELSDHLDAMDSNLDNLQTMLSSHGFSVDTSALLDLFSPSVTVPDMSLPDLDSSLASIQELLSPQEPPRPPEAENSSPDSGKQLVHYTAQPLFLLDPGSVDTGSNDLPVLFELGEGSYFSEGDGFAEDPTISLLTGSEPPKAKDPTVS
# Method in brief: as §1
# SPIC = molecular target: T2, SPIC (Homo sapiens, UniProt Q8N5J4 1-248); conditions: protein: recombinant; tags: N-terminal GST; dsDNA, one strand shown
# T2 sequence: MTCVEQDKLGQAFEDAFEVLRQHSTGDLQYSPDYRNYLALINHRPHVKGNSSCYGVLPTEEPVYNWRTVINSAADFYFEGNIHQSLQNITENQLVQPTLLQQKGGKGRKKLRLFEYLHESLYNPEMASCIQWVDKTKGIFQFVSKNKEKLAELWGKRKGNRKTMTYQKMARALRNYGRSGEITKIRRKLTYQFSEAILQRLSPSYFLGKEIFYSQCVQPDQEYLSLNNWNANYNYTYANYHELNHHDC
# Method in brief: as §1
# ELF4 = ELF4 (Homo sapiens, UniProt Q99607 1-663); conditions: protein: recombinant; tags: N-terminal GST; dsDNA, one strand shown
# Chain of ELF4 (Q99607 whole entry): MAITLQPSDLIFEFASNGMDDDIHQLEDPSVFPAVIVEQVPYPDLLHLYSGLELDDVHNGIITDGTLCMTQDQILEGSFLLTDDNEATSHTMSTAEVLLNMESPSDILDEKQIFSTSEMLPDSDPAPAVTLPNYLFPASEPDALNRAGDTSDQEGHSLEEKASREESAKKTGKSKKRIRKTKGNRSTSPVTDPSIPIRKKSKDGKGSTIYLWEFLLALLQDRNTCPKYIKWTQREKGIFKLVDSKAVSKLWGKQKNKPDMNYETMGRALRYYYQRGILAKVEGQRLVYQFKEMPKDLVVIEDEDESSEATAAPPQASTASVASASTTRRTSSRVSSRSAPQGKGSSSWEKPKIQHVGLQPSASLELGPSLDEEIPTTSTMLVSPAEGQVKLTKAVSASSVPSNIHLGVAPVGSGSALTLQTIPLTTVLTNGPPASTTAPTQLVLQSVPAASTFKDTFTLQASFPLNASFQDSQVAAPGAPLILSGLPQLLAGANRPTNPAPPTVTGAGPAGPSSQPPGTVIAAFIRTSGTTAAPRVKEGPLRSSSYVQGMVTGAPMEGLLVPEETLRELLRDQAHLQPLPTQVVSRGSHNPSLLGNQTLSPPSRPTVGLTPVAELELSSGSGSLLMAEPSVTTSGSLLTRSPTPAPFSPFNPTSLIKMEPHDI
# Method in brief: as §1
# ELK4 = molecular target: T3, ELK4 (Homo sapiens, UniProt P28324-2 1-405); conditions: protein: recombinant; tags: N-terminal GST; dsDNA, one strand shown
# T3 sequence: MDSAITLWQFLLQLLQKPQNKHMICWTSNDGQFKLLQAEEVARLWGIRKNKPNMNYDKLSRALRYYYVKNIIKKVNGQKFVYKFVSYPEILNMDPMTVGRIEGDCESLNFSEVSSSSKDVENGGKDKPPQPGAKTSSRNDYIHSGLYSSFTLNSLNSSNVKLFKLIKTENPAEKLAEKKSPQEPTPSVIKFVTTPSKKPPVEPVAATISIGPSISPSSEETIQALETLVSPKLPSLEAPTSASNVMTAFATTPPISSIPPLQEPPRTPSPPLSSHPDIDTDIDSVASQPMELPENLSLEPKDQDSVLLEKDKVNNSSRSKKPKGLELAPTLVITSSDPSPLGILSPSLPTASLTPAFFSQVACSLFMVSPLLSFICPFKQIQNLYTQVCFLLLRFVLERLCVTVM
# Method in brief: as §1
# ETV2 = molecular target: T4, ETV2 (Homo sapiens, UniProt O00321 1-342); conditions: protein: recombinant; tags: N-terminal GST; dsDNA, one strand shown
# T4 sequence: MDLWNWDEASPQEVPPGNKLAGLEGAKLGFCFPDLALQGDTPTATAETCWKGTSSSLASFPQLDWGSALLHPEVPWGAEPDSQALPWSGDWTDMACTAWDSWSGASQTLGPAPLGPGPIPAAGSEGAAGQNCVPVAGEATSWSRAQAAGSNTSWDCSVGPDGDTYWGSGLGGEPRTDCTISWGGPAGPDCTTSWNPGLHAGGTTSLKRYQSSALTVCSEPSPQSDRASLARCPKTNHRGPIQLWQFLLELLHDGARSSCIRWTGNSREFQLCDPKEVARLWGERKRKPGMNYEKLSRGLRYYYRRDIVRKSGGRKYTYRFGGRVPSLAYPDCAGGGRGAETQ
# Method in brief: as §1
# ELF3 = molecular target: T5, ELF3 (Homo sapiens, UniProt P78545 1-371); conditions: protein: recombinant; tags: N-terminal GST; dsDNA, one strand shown
# T5 sequence: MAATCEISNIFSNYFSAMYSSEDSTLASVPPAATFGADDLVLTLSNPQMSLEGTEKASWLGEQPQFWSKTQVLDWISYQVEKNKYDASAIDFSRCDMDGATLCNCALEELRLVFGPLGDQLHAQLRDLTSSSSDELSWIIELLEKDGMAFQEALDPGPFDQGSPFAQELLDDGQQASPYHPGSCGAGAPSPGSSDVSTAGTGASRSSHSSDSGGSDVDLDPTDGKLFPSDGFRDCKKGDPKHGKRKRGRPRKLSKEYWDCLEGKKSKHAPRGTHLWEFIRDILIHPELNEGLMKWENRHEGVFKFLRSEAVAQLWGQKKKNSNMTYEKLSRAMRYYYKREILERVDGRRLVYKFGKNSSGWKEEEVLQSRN
# Method in brief: as §1
# CRX = CRX (Homo sapiens, UniProt O43186 1-299); conditions: protein: recombinant; tags: N-terminal GST; dsDNA, one strand shown
# Chain of CRX (O43186 whole entry): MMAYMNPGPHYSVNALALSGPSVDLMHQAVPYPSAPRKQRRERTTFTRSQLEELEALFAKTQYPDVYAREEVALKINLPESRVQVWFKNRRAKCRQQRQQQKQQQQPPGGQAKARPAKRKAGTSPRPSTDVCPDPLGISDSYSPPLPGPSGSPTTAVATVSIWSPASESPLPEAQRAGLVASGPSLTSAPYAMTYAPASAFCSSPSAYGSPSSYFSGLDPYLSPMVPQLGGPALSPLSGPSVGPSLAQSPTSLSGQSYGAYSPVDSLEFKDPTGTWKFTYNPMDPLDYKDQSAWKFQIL
# Method in brief: as §1
# ETV1 = ETV1 (Homo sapiens, UniProt P50549 1-477); conditions: protein: recombinant; tags: N-terminal GST; dsDNA, one strand shown
# Chain of ETV1 (P50549 whole entry): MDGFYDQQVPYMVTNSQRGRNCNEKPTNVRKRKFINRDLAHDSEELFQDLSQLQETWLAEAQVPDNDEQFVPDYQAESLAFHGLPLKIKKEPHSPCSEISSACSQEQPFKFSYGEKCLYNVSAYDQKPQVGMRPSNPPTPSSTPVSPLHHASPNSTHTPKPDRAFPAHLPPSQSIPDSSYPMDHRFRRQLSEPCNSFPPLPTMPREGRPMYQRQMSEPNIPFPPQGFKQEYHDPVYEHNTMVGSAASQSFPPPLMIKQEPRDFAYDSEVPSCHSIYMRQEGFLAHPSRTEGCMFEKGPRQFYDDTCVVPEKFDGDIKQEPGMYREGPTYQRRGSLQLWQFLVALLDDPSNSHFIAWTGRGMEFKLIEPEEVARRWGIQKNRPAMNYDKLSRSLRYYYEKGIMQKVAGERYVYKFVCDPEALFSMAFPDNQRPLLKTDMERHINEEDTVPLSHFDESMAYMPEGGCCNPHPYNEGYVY
# Method in brief: as §1
sequence,measurement,setting,value
CTGCAA,binding signal,FEV,"1.29 fold enrichment (6-mer frequency, TF over GST control)"
same,binding signal,ETV5,"1.3 fold enrichment (6-mer frequency, TF over GST control)"
same,binding signal,HSF1,"1.14 fold enrichment (6-mer frequency, TF over GST control)"
same,binding signal,SPIC,"1.2 fold enrichment (6-mer frequency, TF over GST control)"
same,binding signal,ELF4,"1.23 fold enrichment (6-mer frequency, TF over GST control)"
same,binding signal,ELK4,"1.32 fold enrichment (6-mer frequency, TF over GST control)"
same,binding signal,ETV2,"1.07 fold enrichment (6-mer frequency, TF over GST control)"
same,binding signal,ELF3,"1.4 fold enrichment (6-mer frequency, TF over GST control)"
same,binding signal,CRX,"1.05 fold enrichment (6-mer frequency, TF over GST control)"
same,binding signal,ETV1,"1.24 fold enrichment (6-mer frequency, TF over GST control)"
